Assay [1] has as its target Cytochrome P450 1A2 (Homo sapiens) (UniProt P05177). The assay can be described thus: p450-cyp1a2 (AID 410; calls by dose curve; further: potency means the concentration at half of the fitted maximal effect;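 on activity change, negative = inhibition: -100% = full effect of reference inhibitor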). The gist of the method: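 Human CYP1A2 (20nM) demethylated Luciferin-ME at its Km (100uM) in 100mM KPO4. After 10 min compound preincubation, NADPH regeneration ran the reaction 60 min at room temperature. Luciferin was read by luminescence, normalized to 57 uM furafylline.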

Assay [2] concerns the target Glucocorticoid receptor (Homo sapiens) (UniProt P04150). The assay can be described thus: GR-GFP Redistribution (AID 450;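 active means compounds whose dose series gives a full or clear partial fitted curve of increased nuclear translocation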; further: potency means the concentration at half of the fitted maximal effect). The conditions noted are these: U2OS GR-GFP nuclear translocation, laser cytometry, 2 h.
For assay [3] the target is unchanged. The assay can be described thus: GR-EFC Redistribution (AID 451; calls by dose curve; further: potency means the concentration at half of the fitted maximal effect). The conditions noted are these: CHO-K1 GR-EFC translocation, beta-gal luminescence, 2 h. In outline:
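Translocation of GR-ED fusion to nuclear EA restores b-gal, read by luminescence after 1 h room-temperature detection. Engineered CHO-K1 biosensor cells, 1,000/well, exposed 2 h at 37 C to titrations up to 46 uM final.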

Assay [4] has as its target Mitogen-activated protein kinase 10 (Mus musculus) (UniProt Q61831). The assay can be described thus: JNK3 AlphaScreen Assay (AID 530; active means well fitted curve in either direction with a large enough effect, not every such curve was filed as active;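 further: kinase came from lysate of stimulated human HepG2 cells; signal reports phosphorylation of biotinylated GST-cJun 1-79 at Ser73 with 10 µM ATP; on the % scale 0 is the no-effect control and ±100 the full control effect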). In outline: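 Room-temperature AlphaScreen kinase assay; pre-activated HepG2 lysate as JNK3 source, biotin-GST-cJun(1-79) substrate, 10 uM ATP, compound 15 min preincubation.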
On the technique in general: Bead proximity is the source of the signal in Alpha formats.

Assay [5] deals with Cytochrome P450 2C19 (Homo sapiens) (UniProt P33261). As to the kind of experiment: qHTS Assay for Inhibitors and Substrates of Cytochrome P450 2C19 (AID 899). Further: on the % scale 0 is the no-effect control and ±100 the full control effect; nearly all actives have a fitted effect of over 60% in size. The gist of the method:
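5nM enzyme + 10uM Luciferin-H EGE (=KM), 50mM KPO4; cpd pin-transferred, 10 min 37C; NADPH regen, 60 min 37C; stopped w/ luciferin detection reagent, 20 min; luminescence. Normalized to 57uM ketoconazole (AC100).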
For orientation: In qHTS, concentration-response curves come from the screen itself.

Assay [6] in a line: qHTS Assay for Lipid Storage Modulators (AID 1519; calls by dose curve). The conditions noted are these: Drosophila S3 cells, BODIPY lipid droplet/cell ratio, laser cytometry, cells loaded with oleic acid; for activity change, negative = inhibition: at 57.5 µM (top of the series). In outline: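 Cells seeded at 5,000 per well were treated with compounds over a concentration series and loaded with oleic acid (400 uM, as added). Lipid droplet fluorescence (488 nm excitation, 500-530 nm channel) was read by laser-scanning cytometry and normalized to 20 uM Triacsin C.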

The target of assay [7] is Cytochrome P450 3A4 (Homo sapiens) (UniProt P08684). As to the kind of experiment: qHTS Assay for Activators of Cytochrome P450 3A4 (AID 885). Further: nearly all actives have a fitted effect of over 65% in size. The gist of the method: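 Quantitative HTS format: compounds preincubated with 20nM human CYP3A4 and Luciferin-PPXE substrate at KM, reaction started by NADPH regeneration, stopped after 60 min, luciferase luminescence read 20 min later.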
Chain of Cytochrome P450 3A4 (Homo sapiens) (P08684 whole entry, looked up): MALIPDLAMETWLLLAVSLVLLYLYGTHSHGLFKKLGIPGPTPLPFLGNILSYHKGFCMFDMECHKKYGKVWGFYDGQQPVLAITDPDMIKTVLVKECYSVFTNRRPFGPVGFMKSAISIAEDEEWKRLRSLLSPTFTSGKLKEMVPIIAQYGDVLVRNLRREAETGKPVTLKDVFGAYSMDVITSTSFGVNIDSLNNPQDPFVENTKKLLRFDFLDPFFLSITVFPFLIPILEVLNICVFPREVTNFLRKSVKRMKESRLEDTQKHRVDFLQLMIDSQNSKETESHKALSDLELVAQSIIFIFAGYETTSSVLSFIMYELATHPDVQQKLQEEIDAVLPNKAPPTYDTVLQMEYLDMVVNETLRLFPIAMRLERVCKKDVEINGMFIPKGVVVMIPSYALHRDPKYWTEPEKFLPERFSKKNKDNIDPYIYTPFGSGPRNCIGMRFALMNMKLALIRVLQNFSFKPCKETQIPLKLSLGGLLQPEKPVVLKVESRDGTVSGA

Assay [8] is described as follows: Confirmation and Secondary Assay for Modulators of Hemoglobin Beta Chain Splicing at IVS2 654 locus (AID 910).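 Further: HeLa cells stably carrying EGFP split by mutant beta-globin IVS2-654 intron; per-well total GFP intensity by laser scanning cytometry after 2-day treatment; % of control where 0% means no effect.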 In outline: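 Readout: per-well total peak green fluorescence (488 nm ex, 500–520 nm em) from objects 5–250 µm, reflecting correct splicing of an EGFP-654 reporter. Compounds were applied for 2 days at 37 °C to overnight-plated HeLa EGFP-654 cells; controls were DMSO and 500 nM IVS2-654 PNA.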

Assay [9] concerns the target Rap guanine nucleotide exchange factor 3 (Homo sapiens) (UniProt O95398). As to the kind of experiment: Confirmatory qHTS for agonist of cAMP-regulated guanine nucleotide exchange factor 3 (EPAC1) (AID 1645881).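 Further: EPAC1 catalysed release of BODIPY-GDP from Rap1B seen as fluorescence loss; nearly all actives have a fitted effect of over 75% in size.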
For assay [10], the target named is Lysosomal acid glucosylceramidase (Homo sapiens) (UniProt P04062). As to the kind of experiment: Glucocerebrosidase-p2 (AID 348; in the data active means potency below about 10 µM; further: potency means the concentration at half of the fitted maximal effect). The conditions noted are these: purified GBA, blue fluorogenic substrate, 40 min. The gist of the method:
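Compounds titrated from 0.6 nM upwards against 0.2 nM enzyme in pH 5.9 citric acid/KH2PO4, taurocholate, tween-20; blue fluorogenic substrate 80 uM, 40 min room temperature, stopped and read Ex 365/Em 440 for AC50.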

Assay [11] is described as follows: AP1 Signaling Pathway (AID 357; active means well fitted curve in either direction with a large enough effect, not every such curve was filed as active; further: on the % scale 0 is the no-effect control and ±100 the full control effect). The conditions noted are these: ME-180 AP-1-bla reporter, EGF-induced, beta-lactamase ratio, 5 h; at 7.69 µM (top of the series) unless noted. In outline: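 Cells are seeded overnight, exposed to compound titrations and an EC50 level of EGF for 5 hours at 37 °C, then loaded with CCF4 dye for 2.5 hours. Beta-lactamase activity under the AP-1 element is read as a blue/green ratio.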

Assay [12] can be described thus: NFAT Signaling Pathway (AID 444; active means well fitted curve in either direction with a large enough effect, not every such curve was filed as active;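 further: carbachol stimulus at about its EC50 of 1 µM final; on the % scale 0 is the no-effect control and ±100 the full control effect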). The conditions noted are these: Jurkat NFAT-bla M1, carbachol, beta-lactamase ratio, 5 h; at 7.69 µM (top of the series) unless noted. In outline:
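Read-out: CCF4 FRET ratio (460 nm/530 nm) after 1 h RT dye loading, used for %activity and AC50 from titration series. Cells: Jurkat NFAT-β-lactamase/M1 line, treated with compound plus 1 uM carbachol for 5 h, 37 °C.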

Assay [13] is described as follows: Stat Signaling Pathway (AID 446; active means well fitted curve in either direction with a large enough effect, not every such curve was filed as active;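 further: ME-180 cervical cancer cells given 40 pM IL-6 alongside compound; SIE-controlled beta-lactamase reporter measured as 460/530 nm FRET emission ratio; on the % scale 0 is the no-effect control and ±100 the full control effect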). The conditions noted are these: ME-180 (cervical carcinoma) SIE beta-lactamase reporter, IL-6 stimulated, 5 h; at 7.69 µM (top of the series) unless noted. The gist of the method: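 IL-6/STAT signaling read in ME-180 cells via an SIE beta-lactamase reporter. Stimulus was 40 pM IL-6 (its AC50) for 5 hrs, so both activation and inhibition register.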

Assay [14] addresses 3',5'-cyclic-AMP phosphodiesterase 4B (Homo sapiens) (UniProt Q07343). As to the kind of experiment: qHTS Assay for Inhibitors of PDE-IV (AID 607; active means well fitted activation curve with a large enough effect in the main read-out, with a control signal flat, not every such curve was filed as active; further: % of control where 0% means no effect). The gist of the method: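 Live HEK293 cells with a modified cyclic nucleotide-gated (CNG) channel report intracellular cAMP via membrane-potential dye fluorescence (ex 535/em 590 nm). Endogenous PDE-IV was targeted. Compounds were tested at up to 22.9 uM final; RO 20-1724 100 uM served as control.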

The target of assay [15] is Dual specificity protein kinase CLK4 (Homo sapiens) (UniProt Q9HAZ1). The assay can be described thus: qHTS Assay for Inhibitors of CDC-like Kinase 4 (Kinase-Glo Assay) (AID 1770). Further: nearly all actives have a fitted effect of over 65% in size. Further: potency means the concentration at half of the fitted maximal effect. In outline:
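Readout: Kinase-Glo luminescence from ATP left after a 4.5 h room-temperature reaction of 25 nM Clk4 with 100 uM RS peptide and 1 uM ATP (final). Buffer: 25 mM Tris pH 7.5, 10 mM MgCl2.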

Assay [16] shares this target. As to the kind of experiment: qHTS Assay for Inhibitors of CDC-like Kinase 4 (ADP-Glo Assay) (AID 1771). Further: nearly all actives have a fitted effect of over 70% in size. Further: potency means the concentration at half of the fitted maximal effect. In outline:
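Clk4 (25 nM) was incubated 1 hr at room temperature with 100 uM RS repeat peptide and 1 uM ATP in buffer with 2 mM MgCl2, 0.5 mM EGTA, 2.5 mM DTT. ADP formed was quantified by ADP-Glo luminescence.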

For assay [17] the target is unchanged. As to the kind of experiment: qHTS Assay for Inhibitors of CDC-like Kinase 4 (ADP-FP Assay) (AID 1795). Further: nearly all actives have a fitted effect of over 60% in size. Further: potency means the concentration at half of the fitted maximal effect. The gist of the method: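 FP readout: Orange Transcreener ADP2 tracer (4 nM) plus ADP antibody, read after 30 min at room temperature. Kinase step: 6.25 nM Clk4, 100 uM RS peptide, 1 uM ATP, pH 7.5, 1 h.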
Assay [18] addresses Ubiquitin carboxyl-terminal hydrolase 1 (Homo sapiens) (UniProt O94782). As to the kind of experiment: Inhibitors of USP1/UAF1: Pilot qHTS (AID 504865).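 Further: rhodamine fluorescence freed from ubiquitin-rhodamine substrate followed over time; top concentration of the series differs between compounds; on the % scale 0 is the no-effect control and ±100 the full control effect; nearly all actives have a fitted effect of over 35% in size.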 In outline:
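1nM USP1/UAF1 + cpd, 15 min RT; start w/ Ub-Rho 150nM final; kinetic FL 480/540 nm, 6 reads q60 s. Buffer 50mM HEPES pH 7.8, 0.5mM EDTA, 1mM TCEP, 0.01% Tween-20, 0.1 mg/ml BSA.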

Assay [19] concerns the target Cytochrome P450 3A4 (Homo sapiens) (UniProt P08684). As to the kind of experiment: qHTS Assay for Inhibitors and Substrates of Cytochrome P450 3A4 (AID 884). Further: potency means the concentration at half of the fitted maximal effect; nearly all actives have a fitted effect of over 50% in size. In outline: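 20 nM human CYP3A4 with 25 uM Luciferin-PPXE (at KM) in 200 mM KPO4, preincubated 10 min with compound; NADPH regeneration started a 60 min RT reaction. Luciferin detected by luminescence, normalized to 57 uM ketoconazole as full inhibition.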

[20] abbreviates: measured here: cell count channel max response.
Setting [21] is: measured here: lipid channel max response.

Consider seven molecules from PubChem BioAssay (NCATS).

Molecules are shown by their SMILES. Inconclusive results are not listed. Active and inactive are the calls of the source. Unless noted, the call rests on the fitted dose curve; in most records, active means well fitted curve in the direction sought with a large enough effect; inconclusive means small, poorly fitted or top-dose-only effect, or another doubt; inactive means no such curve, though single readings can be large; an effect the other way counts as inactive or inconclusive. Bounds are passed on as bounds.

Chain of Glucocorticoid receptor (Homo sapiens) (P04150 whole entry, looked up): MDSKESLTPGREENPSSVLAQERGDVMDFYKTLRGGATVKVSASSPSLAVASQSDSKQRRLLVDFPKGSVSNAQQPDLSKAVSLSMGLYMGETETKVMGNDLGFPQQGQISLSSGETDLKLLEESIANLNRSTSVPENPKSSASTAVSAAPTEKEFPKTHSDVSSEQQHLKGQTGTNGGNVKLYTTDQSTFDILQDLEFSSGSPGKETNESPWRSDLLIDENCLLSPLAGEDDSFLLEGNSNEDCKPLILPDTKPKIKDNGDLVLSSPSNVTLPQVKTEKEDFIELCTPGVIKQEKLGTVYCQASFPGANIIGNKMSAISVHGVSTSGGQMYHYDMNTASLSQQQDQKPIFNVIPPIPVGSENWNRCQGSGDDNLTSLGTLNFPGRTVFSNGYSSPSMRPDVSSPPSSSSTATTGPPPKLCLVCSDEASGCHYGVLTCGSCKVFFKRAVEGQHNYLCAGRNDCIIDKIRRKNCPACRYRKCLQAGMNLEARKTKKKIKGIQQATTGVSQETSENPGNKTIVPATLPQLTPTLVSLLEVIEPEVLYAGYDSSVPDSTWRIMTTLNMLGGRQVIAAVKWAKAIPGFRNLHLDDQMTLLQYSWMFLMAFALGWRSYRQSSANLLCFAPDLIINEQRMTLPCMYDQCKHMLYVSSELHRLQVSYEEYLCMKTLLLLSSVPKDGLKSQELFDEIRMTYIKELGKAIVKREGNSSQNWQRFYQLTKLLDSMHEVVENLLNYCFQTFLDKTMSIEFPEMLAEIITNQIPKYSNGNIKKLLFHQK
Chain of Cytochrome P450 1A2 (Homo sapiens) (P05177 whole entry, looked up): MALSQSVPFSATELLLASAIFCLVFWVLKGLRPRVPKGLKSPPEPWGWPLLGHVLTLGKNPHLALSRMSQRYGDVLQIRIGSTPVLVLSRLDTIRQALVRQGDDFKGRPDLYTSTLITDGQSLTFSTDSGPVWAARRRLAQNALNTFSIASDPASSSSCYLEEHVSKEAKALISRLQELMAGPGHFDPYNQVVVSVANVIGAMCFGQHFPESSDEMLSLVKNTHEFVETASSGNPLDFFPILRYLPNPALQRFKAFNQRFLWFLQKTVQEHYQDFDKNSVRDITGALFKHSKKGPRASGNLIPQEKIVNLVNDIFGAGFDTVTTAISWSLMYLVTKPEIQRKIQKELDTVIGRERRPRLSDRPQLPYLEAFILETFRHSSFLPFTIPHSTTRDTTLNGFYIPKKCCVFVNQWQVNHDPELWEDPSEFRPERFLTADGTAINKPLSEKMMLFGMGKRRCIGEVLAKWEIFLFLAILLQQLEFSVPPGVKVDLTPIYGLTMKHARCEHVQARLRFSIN
Chain of Ubiquitin carboxyl-terminal hydrolase 1 (Homo sapiens) (O94782 whole entry, looked up): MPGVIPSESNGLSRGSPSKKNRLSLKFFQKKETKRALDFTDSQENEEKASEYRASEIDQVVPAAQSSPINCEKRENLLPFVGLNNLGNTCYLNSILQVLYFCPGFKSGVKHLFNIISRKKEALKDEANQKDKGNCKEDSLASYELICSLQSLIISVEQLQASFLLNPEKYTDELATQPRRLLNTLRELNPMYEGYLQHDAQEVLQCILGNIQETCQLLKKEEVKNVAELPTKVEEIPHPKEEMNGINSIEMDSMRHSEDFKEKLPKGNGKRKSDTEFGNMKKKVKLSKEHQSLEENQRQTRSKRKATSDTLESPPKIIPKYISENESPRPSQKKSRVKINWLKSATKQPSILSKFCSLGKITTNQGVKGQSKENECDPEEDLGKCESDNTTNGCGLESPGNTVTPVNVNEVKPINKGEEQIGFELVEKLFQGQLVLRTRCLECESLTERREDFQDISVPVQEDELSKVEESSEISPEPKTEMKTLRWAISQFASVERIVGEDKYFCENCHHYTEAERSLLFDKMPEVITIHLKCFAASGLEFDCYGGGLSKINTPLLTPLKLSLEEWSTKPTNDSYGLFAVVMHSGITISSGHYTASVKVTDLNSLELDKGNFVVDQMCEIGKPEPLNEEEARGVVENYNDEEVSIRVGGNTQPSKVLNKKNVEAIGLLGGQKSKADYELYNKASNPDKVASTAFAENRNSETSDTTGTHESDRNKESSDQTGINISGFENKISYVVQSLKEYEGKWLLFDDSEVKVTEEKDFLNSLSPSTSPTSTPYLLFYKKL
Chain of Dual specificity protein kinase CLK4 (Homo sapiens) (Q9HAZ1 whole entry, looked up): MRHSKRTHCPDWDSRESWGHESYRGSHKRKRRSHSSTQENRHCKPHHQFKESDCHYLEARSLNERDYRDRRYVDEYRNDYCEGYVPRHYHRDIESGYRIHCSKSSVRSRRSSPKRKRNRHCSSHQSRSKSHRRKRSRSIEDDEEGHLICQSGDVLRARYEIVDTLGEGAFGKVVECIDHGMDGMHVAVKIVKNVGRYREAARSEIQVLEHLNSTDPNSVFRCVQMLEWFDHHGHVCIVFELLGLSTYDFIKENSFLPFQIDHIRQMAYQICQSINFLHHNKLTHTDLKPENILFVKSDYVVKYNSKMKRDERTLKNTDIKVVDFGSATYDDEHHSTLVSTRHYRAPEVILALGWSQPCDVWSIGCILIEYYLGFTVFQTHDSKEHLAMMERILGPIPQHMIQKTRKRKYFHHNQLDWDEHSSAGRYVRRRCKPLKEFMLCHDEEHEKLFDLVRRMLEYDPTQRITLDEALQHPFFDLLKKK
Chain of 3',5'-cyclic-AMP phosphodiesterase 4B (Homo sapiens) (Q07343 whole entry, looked up): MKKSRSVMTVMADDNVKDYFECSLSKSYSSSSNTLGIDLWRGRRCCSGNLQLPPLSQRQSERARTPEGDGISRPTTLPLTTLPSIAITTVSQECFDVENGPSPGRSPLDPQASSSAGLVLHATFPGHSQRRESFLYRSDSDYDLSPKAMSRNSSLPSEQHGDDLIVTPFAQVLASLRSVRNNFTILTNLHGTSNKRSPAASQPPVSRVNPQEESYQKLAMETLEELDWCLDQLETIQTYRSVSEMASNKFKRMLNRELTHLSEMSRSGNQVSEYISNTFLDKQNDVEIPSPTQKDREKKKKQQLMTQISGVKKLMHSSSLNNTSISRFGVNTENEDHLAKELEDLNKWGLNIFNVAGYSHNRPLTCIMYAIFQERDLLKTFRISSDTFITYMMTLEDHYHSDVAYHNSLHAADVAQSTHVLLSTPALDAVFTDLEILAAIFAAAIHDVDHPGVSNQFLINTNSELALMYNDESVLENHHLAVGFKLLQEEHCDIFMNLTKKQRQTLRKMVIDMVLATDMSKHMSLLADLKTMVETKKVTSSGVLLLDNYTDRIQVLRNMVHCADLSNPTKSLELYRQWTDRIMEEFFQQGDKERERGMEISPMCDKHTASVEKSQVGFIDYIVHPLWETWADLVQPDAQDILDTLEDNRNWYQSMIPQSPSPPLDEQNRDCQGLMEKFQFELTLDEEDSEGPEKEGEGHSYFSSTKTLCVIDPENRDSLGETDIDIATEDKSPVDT
Chain of Lysosomal acid glucosylceramidase (Homo sapiens) (P04062 whole entry, looked up): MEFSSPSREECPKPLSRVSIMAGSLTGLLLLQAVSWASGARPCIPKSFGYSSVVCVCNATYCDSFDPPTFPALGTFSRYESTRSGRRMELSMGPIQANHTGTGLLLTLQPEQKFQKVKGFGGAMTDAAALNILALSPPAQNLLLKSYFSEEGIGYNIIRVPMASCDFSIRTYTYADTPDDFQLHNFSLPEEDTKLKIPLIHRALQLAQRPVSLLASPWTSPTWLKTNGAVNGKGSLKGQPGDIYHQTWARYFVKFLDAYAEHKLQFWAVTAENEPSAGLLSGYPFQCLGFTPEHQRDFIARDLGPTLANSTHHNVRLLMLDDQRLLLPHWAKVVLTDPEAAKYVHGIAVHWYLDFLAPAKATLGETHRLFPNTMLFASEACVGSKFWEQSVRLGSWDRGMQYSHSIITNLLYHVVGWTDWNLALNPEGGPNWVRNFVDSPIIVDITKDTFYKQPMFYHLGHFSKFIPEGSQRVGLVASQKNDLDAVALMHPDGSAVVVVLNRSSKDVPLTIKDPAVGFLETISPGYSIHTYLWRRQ
Chain of Cytochrome P450 2C19 (Homo sapiens) (P33261 whole entry, looked up): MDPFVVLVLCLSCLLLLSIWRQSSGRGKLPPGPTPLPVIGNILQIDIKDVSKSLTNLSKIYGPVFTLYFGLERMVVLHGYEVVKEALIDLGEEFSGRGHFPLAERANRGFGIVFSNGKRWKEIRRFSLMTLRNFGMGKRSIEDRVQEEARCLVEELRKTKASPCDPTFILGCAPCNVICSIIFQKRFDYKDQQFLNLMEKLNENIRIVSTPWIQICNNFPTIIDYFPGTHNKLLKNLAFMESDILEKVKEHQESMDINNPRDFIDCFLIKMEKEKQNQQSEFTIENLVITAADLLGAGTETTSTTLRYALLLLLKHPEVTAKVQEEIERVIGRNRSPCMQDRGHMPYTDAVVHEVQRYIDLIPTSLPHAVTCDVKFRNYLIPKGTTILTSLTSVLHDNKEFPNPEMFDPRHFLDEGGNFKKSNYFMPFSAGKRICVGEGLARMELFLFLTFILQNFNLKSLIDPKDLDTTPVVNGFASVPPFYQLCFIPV

Turning to `COc1cc2c3cc1Oc1c(OC)c(OC)cc4c1[C@@H](Cc1ccc(O)c(c1)Oc1ccc(cc1)C[C@@H]3N(C)CC2)N(C)CC4`, the Potency entry in assay [1], in [4] and in assay [5] was “inactive” throughout. The Potency in assay [2] and in assay [3] was > 46 µM (inactive) in each case. In addition, in assay [6], the activity change, negative = inhibition was 6.85% (inactive). The results for the max response in [6] (setting [20]) and in assay [6] (setting [21]) were 20.8% and 29.4%, respectively.

For `COc1cc(C)c(C(=O)Oc2cc(C)c(C(=O)O)c(O)c2C)c(OC)c1C`, the Potency entry in assay [7], in assay [8] and in [9] was “inactive” each time. Moreover, the activity change, negative = inhibition in [6] is 7.39% (inactive). In addition, the max response was 9.06% in assay [6] (setting [20]) and 19.2% in [6] (setting [21]).

As for `Nc1ncnc2c1ncn2[C@@H]1O[C@H](COP(=O)(O)OP(=O)(O)OP(=O)(O)OP(=O)(O)OC[C@@H]2O[C@H](n3cnc4c(N)ncnc43)[C@@H](O)[C@@H]2O)[C@H](O)[C@H]1O`, the activity change, negative = inhibition in [6] was 1.69% (inactive). Also, the values for the max response in assay [6] (setting [20]) and in assay [6] (setting [21]) were 17% and 19.7%, respectively.

`COc1ccc(-c2nc3cnc(OC)nc3n(-c3ccc(OC)cc3)c2=O)cc1`: the Potency in assay [10] is > 11.4 µM (inactive); in assay [1], 0.316 µM (active); in [2], > 9.22 µM (inactive); in assay [3], > 46 µM (inactive). Moreover, the figures for the activity change, negative = inhibition in assay [11], in assay [12] and in assay [6] were -4.28% (inactive), 5.9% (inactive) and -15.7% (inactive), respectively. Further, in [13], the activity, negative = inhibition is -4.51% (inactive). The Potency entry in assay [4], in assay [14], in assay [7], in assay [15], in assay [16] and in [17] was “inactive” each time. For the same molecule, the results for the max response in assay [6] (setting [20]) and in assay [6] (setting [21]) were 29.3% and 4.55%, respectively.

Turning to `COc1cccc(Nc2ncc3nc(C)c(=O)n(-c4ccccc4)c3n2)c1`, the Potency is > 11.4 µM (inactive) in [10]; 5.01 µM (active) in assay [1]; > 9.22 µM (inactive) in assay [2]; > 46 µM (inactive) in [3]; 10 µM (active) in assay [15]; 12.6 µM (active) in [16]. Also, the Potency in assay [17] is 1.58 µM (active). In addition, the activity change, negative = inhibition in assay [12] was 11.1% (inactive); in assay [6], -6.79% (inactive). Also, the activity, negative = inhibition in [13] was -20.1% (inactive). Also, the Potency entry in assay [4], in assay [14], in [7] and in assay [18] was “inactive” throughout. The figures for the max response in assay [6] (setting [20]) and in assay [6] (setting [21]) were -3.12% and -13.9%, respectively.

Take `Cc1ccccc1-c1cncnc1N1CCN(C)CC1`: the Potency in assay [10] was > 11.4 µM (inactive); in assay [1] it was 15.8 µM (active); in assay [2] it was > 46 µM (inactive); in assay [3] it was > 46 µM (inactive); in assay [19], 1.58 µM (active). The activity change, negative = inhibition is 7.79% (inactive) in assay [11] and 4.3% (inactive) in assay [6]. Also, the activity, negative = inhibition in assay [13] is 11.4% (inactive). Moreover, the Potency entry in assay [4], in [14], in assay [7], in assay [15], in assay [16] and in [17] was “inactive” each time. Further, in assay [18], the Potency result is “inactive”. Further, the max response was 4.53% in assay [6] (setting [20]) and 8.66% in [6] (setting [21]).

As to `CN(C)C(=O)c1ccc(-c2ccc3ncnc(NCc4cccs4)c3c2)cc1`, the Potency in [10] was > 11.4 µM (inactive); in assay [1], 15.8 µM (active); in [2], > 46 µM (inactive); in assay [3], > 46 µM (inactive); in assay [15], 12.6 µM (active); in assay [16], 7.08 µM (active). Further, in [17], the Potency was 14.1 µM (active). Further, the activity change, negative = inhibition in assay [11] is -29.4% (inactive); in assay [12], 17.3% (inactive); in assay [6], 6.27% (inactive). The activity, negative = inhibition in assay [13] is -7.67% (inactive). Besides, the Potency result in [4], in [7] and in assay [18] was “inactive” throughout. Besides, the max response in assay [6] (setting [20]) stood at 5.7%; in assay [6] (setting [21]) it was 12.3%.
